# Source: PubChem BioAssay (NCATS)
# Values joined by “and” are separate entries in the source; they are usually repeats but may differ in a detail not shown here. Equal values may be shown once. Values without a mark were called inactive. Results filed as inconclusive are left out. A call without a number means that no potency is given here. Active and inactive are the calls of the source. Unless noted, calls come from the whole dose curve; as a rule, active = well fitted curve in the direction sought with a large enough effect; inconclusive = small, poorly fitted or top-dose-only effect, or another doubt; inactive = no such curve, though single readings can be large; an effect the other way counts as inactive or inconclusive. Where a SMILES comes first, the peptide text is derived from it. Bridges are numbered along the chain shown (N, C = ends).
# Assays:
# [1] = target: Luciferin 4-monooxygenase (Photinus pyralis) (UniProt P08659); experiment: Biochemical firefly luciferase enzyme assay for NPC (AID 624030); note: nearly all actives have a fitted effect of over 70% in size; note: potency is the fitted concentration of half-maximal effect
# Sequence of Luciferin 4-monooxygenase (Photinus pyralis) (P08659 whole entry, looked up): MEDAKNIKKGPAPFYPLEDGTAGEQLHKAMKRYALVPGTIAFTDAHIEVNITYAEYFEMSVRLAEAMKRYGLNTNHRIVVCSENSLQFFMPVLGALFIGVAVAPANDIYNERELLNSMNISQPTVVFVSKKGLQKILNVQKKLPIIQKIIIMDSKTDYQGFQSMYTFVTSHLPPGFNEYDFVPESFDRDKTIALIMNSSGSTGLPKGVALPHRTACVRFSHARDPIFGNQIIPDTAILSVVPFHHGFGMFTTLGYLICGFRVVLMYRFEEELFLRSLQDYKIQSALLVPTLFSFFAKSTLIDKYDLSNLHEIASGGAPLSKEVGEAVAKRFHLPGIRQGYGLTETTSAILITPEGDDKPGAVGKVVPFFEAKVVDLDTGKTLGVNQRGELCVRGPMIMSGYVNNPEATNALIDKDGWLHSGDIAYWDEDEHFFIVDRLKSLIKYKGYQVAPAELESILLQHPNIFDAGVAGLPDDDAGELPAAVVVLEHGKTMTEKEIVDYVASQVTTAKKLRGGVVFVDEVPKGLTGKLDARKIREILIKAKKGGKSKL
# Outline: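 Direct inhibition of firefly luciferase enzyme (10 nM final, 50 mM Tris Acetate) assessed by luminescence within 5 minutes. Percent activity scaled between DMSO and PTC124 positive control, with concentration-effect curves classified by fit quality and response.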
# [2] = target: Voltage-gated inwardly rectifying potassium channel KCNH2 (Homo sapiens) (UniProt Q12809); experiment: qHTS Assay for Small Molecule Inhibitors of the Human hERG Channel Activity (AID 588834);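 note: top concentration of the series differs between compounds; lower thallium flux fluorescence means stronger hERG block; nearly all actives have a fitted effect of over 50% in size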
# Sequence of Voltage-gated inwardly rectifying potassium channel KCNH2 (Homo sapiens) (Q12809 whole entry, looked up): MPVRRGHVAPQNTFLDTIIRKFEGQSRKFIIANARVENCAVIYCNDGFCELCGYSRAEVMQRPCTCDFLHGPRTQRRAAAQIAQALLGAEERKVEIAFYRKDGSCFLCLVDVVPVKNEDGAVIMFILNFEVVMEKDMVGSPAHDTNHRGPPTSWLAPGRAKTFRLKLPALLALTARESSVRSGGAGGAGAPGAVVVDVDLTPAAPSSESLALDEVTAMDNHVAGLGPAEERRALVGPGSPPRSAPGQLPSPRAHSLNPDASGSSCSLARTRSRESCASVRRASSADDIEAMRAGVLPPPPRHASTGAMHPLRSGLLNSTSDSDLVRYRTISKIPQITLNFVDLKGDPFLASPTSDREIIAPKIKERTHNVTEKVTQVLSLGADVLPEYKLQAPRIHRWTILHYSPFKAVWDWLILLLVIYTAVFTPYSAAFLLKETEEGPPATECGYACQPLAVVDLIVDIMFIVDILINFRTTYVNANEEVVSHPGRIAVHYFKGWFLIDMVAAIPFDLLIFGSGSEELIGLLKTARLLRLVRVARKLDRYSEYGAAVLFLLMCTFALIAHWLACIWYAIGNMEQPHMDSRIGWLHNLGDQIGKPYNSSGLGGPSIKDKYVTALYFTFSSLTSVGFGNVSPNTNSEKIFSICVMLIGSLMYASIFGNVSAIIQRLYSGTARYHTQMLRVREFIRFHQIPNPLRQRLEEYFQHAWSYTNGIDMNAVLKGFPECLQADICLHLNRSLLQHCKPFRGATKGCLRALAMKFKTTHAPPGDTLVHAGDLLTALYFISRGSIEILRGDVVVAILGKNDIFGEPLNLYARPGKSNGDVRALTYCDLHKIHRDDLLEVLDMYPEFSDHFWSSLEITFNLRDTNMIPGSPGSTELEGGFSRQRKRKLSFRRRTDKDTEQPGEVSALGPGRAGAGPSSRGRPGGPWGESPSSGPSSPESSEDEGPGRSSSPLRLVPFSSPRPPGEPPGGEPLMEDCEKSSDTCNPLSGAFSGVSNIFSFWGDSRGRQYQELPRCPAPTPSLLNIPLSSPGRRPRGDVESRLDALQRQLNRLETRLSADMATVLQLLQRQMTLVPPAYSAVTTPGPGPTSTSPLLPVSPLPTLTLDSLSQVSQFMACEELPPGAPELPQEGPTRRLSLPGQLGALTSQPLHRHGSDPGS
# Outline: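 U2OS cells BacMam-transduced with hERG, 2000 cells/well, compound ~10 min at 37 °C before stimulation buffer. FluxOR thallium flux fluorescence read kinetically on FDSS; decrease indicates block; AC50 from Hill fits.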
# [3] = qHTS assay for small molecule activators of the p53 signaling pathway (AID 651743; active = well fitted activation curve with a large enough effect in the signal ratio, not every such curve was filed as active; the % refers to the signal ratio; note: series mostly up to about 92 µM); conditions: HCT-116 p53RE-bla, beta-lactamase FRET ratio, 16 h; hits give high values
# Outline: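 Read-out is fluorescence intensity from the LiveBLAzer B/G FRET substrate, added for 2 hours at room temperature after HCT-116 p53RE-bla cells had been incubated with compounds for 16 hours at 37 C.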
# [4] = qHTS assay for small molecule activators of the nuclear factor-kappa B (NF-kB) signaling pathway (AID 651749; active = well fitted activation curve with a large enough effect in the signal ratio; the % refers to the signal ratio; note: series mostly up to about 77 µM); conditions: NF-kB-bla ME-180 cells, beta-lactamase FRET ratio, 16 h; hits give high values
# Outline: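 Readout: beta-lactamase reporter driven by an NF-kB response element, detected fluorescently as loss of FRET. Cells were the ME-180 line, treated 16 hr at 37C with pin-transferred compound.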
# [5] = target: Tumor necrosis factor (Homo sapiens) (UniProt P01375); experiment: qHTS assay to identify small molecules that stimulate Tumor Necrosis Factor-alpha (TNF-alpha) secretion (AID 651757; active = well fitted curve in the direction sought with a large enough effect in the signal ratio; the % refers to the signal ratio)
# Sequence of Tumor necrosis factor (Homo sapiens) (P01375 whole entry, looked up): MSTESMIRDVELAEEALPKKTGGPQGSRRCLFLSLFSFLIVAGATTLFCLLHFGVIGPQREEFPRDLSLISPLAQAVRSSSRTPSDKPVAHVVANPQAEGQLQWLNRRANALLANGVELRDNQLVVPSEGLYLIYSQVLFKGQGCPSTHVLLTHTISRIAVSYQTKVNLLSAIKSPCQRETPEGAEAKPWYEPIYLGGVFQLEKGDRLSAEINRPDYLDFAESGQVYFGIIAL
# Outline: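 Read-out is HTRF, a TR-FRET sandwich of cryptate- and XL665-labeled anti-TNF-alpha antibodies detecting cytokine secreted by THP-1 cells. Cells had been incubated with test compounds at 37 C for 17 hrs beforehand.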
# [6] = qHTS assay to identify small molecules that stimulate interleukin-8 (IL-8) secretion (AID 651758; active = well fitted activation curve with a large enough effect in the signal ratio; the % refers to the signal ratio)
# Outline: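 Secreted IL-8 measured by TR-FRET sandwich (cryptate and XL665 antibodies) from THP-1 cells exposed to compound overnight (16 hrs, 37 C).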
# [7] = qHTS assay for environmental chemicals that activate the Aryl hydrocarbon Receptor (AhR) signaling pathway (AID 651777); conditions: 1A2-DRE human hepatoma cells, luciferase, 24 h; hits give high values; note: nearly all actives have a fitted effect of over 15% in size
# Outline: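 Stable CYP1A2 promoter/DRE-luciferase human hepatoma line treated 24 hr; One-Glo luminescence, 30 min RT.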
# [8] = target: Peroxisome proliferator-activated receptor alpha (Homo sapiens) (UniProt Q07869); experiment: qHTS assay for small molecule agonists of the peroxisome proliferator-activated receptor alpha (PPARalpha) signaling pathway (AID 651778); conditions: PathHunter PPARalpha complementation, chemiluminescence, 6 h; max response: hits give high values; note: potency is the fitted concentration of half-maximal effect
# Sequence of Peroxisome proliferator-activated receptor alpha (Homo sapiens) (Q07869 whole entry, looked up): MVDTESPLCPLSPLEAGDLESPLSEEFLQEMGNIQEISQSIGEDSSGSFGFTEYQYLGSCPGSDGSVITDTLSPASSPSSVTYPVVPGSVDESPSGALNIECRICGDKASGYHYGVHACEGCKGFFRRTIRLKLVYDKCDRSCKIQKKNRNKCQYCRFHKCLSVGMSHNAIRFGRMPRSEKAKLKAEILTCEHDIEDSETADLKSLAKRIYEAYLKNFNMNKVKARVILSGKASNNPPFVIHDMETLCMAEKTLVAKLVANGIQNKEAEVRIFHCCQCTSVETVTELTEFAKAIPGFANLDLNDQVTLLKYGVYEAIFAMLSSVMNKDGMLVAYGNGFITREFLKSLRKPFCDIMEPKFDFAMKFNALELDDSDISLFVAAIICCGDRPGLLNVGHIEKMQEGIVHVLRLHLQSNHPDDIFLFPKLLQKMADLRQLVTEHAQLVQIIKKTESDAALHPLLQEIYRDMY
# Outline: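 Chemiluminescence from complemented enzyme reported PPARalpha activation in cells after 6 hr of compound treatment at 37 C. The detection reagent was incubated for 60 min at room temperature, and compounds were scored as agonists.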
# [9] = target: Tumor susceptibility gene 101 protein (Homo sapiens) (UniProt Q99816); experiment: qHTS Assay for Iinhibitors of HIV-1 Budding by Blocking the Interaction of PTAP/TSG101: Hit Validation (AID 651600); note: nearly all actives have a fitted effect of over 70% in size
# Sequence of Tumor susceptibility gene 101 protein (Homo sapiens) (Q99816 whole entry, looked up, the tested form may be a part): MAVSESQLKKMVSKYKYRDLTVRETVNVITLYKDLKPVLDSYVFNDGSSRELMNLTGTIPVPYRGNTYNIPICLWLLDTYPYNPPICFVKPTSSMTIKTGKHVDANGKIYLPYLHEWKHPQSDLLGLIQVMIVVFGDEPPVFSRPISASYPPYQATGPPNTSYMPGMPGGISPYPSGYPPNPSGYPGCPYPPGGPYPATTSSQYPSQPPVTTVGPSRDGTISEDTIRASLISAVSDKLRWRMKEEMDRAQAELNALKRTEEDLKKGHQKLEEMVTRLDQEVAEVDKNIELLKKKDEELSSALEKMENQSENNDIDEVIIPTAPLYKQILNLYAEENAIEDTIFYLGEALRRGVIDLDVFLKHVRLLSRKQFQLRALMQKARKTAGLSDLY
# Outline: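 Fluorescence polarization binding assay: Tsg101 binding domain (10 uM) mixed with compounds and FITC-labeled PTAP peptide (50 nM) in HEPES pH 7.5, 0.15 M NaCl, 0.01% Tween 20, EDTA, TCEP; 20 min at r.t.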
# [10] = S16 Schwann cell viability assay (CellTiter-Glo assay) (AID 624031); note: nearly all actives have a fitted effect of over 70% in size; note: potency is the fitted concentration of half-maximal effect
# Outline: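 Concentration-effect curves come from CellTiter-Glo luminescence of S16 rat Schwann cells after 24 h compound exposure. Each reading was normalized to DMSO wells (0%) and wells without cells, and curves were ranked by r2 and response magnitude.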
# [11] = qHTS assay for small molecule agonists of the antioxidant response element (ARE) signaling pathway (AID 651741; active = well fitted activation curve with a large enough effect in the signal ratio; the % refers to the signal ratio; note: potency is the fitted concentration of half-maximal effect)
# Outline: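 Quantitative HTS in HepG2 cells stably expressing an ARE-beta-lactamase reporter; 16 h compound exposure at 37 C, followed by 2 h room-temperature incubation with LiveBLAzer B/G FRET substrate and fluorescence measurement.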
# [12] = S16 Schwann cell PMP22 intronic element beta-lactamase assay (AID 624044; calls by dose curve; note: nearly all actives have a fitted effect of over 15% in size)
# Outline: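 Rat S16 Schwann cells with beta-Lac driven by a PMP22 intronic element, compound-treated 24 h at 37 °C. LiveBLAzer FRET B/G read: 460 nm normalized to potassium clavulanate vs DMSO; 535 nm FRET as viability; concentration-effect curves classified.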
# [13] = target: Glutaminase kidney isoform, mitochondrial (Homo sapiens) (UniProt O94925); experiment: qHTS for Inhibitors of Glutaminase (GLS): LOPAC Validation (AID 624146);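 note: glutamate product detected by oxidase and peroxidase coupled Amplex red fluorescence gain; series mostly up to about 46 µM; nearly all actives have a fitted effect of over 60% in size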
# Sequence of Glutaminase kidney isoform, mitochondrial (Homo sapiens) (O94925 whole entry, looked up, canonical isoform): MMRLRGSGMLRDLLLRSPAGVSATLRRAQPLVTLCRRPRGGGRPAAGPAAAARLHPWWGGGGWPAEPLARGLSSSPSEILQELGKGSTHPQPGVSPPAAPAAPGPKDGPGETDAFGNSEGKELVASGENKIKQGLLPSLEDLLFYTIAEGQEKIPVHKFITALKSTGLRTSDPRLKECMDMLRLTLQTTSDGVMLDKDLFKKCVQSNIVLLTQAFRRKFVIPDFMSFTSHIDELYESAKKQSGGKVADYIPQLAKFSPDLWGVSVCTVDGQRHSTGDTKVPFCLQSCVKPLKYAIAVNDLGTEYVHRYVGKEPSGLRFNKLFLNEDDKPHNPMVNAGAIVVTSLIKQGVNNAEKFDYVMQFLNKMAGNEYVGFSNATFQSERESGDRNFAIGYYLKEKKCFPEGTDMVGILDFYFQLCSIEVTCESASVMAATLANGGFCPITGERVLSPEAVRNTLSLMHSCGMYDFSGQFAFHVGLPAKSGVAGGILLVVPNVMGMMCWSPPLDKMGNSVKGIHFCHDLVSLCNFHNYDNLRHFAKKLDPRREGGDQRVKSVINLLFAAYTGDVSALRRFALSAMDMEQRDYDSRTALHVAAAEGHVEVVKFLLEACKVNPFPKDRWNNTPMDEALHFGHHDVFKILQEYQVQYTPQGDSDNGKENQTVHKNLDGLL
# Outline: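 Read-out is an Amplex red fluorescence increase coupled through glutamate oxidase and HRP, measured before and after 30 min room-temperature incubation. hKGA is in 45 mM KH2PO4 (pH 8.2) with 0.02% Tween-20; glutamine added as 1mM solution.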
# [14] = target: Glucagon-like peptide 1 receptor (Homo sapiens) (UniProt P43220); experiment: qHTS of GLP-1 Receptor Agonists: LOPAC Validation (AID 624148);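 note: luminescence from a luciferase reporter switched on by cAMP; higher luminescence signal means agonism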
# Sequence of Glucagon-like peptide 1 receptor (Homo sapiens) (P43220 whole entry, looked up): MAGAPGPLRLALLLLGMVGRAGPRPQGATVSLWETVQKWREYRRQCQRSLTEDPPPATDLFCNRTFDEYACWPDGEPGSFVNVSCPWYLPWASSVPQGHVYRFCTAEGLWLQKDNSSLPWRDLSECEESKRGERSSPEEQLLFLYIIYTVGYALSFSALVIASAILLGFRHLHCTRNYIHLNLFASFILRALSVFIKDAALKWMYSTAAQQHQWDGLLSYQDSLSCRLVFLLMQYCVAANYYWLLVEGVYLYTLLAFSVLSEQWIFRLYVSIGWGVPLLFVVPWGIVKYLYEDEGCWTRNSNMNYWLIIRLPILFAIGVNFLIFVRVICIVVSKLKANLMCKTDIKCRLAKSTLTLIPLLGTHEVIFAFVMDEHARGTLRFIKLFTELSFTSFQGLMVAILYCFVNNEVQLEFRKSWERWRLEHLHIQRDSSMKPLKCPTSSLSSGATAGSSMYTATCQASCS
# Outline: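 Agonism scored as increased luciferase luminescence driven by cAMP in HEK293 clones carrying GLP-1R. Cells settled 12 hours, received compound for 4-6 hr at 37 deg C, 5% CO2, and were read after 12 min detection reagent at RT.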
# [15] = qHTS of Nrf2 Activators: LOPAC Validation (AID 624149)
# Outline: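 Luminescence read-out of ARE-luciferase activation: AREc32_Fluc cells treated with compounds for 24 hr at 37 deg C, then lysed with Steady-Glo for 30 min at room temperature before reading.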
# [16] = HTS Assay for Allosteric Antagonists of the Human D2 Dopamine Receptor: Hit Validation in HTRF (AID 624455);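 note: stable D1 dopamine receptor cell line scored for blocking the D1 response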
# Outline: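 First, antagonism was screened by calcium flux in a force-coupled, inducible Hek293 Trex D2 line challenged with EC80 dopamine. Hits then went into an HTRF assay in cells stably expressing D1, testing inhibition of the D1 response.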
# [17] = S16 Schwann cell PMP22 intronic element firefly luciferase assay (AID 624032); note: potency is the fitted concentration of half-maximal effect; nearly all actives have a fitted effect of over 30% in size
# Outline: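 Luciferase reporter of PMP22 intronic-element expression in stably transfected S16 rat Schwann cells, read by ONE-Glo luminescence after 24 h compound exposure at 37 C. Activity scaled between DMSO (0%) and positive-control PTC124; concentration-effect curves quality-classified.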
smiles,measurement,setting,value
NCCCC[C@H](NC(=O)[C@@H]1CCCN1C(=O)[C@@H]1CSSC[C@H](NC(=O)CNC(=O)CNC(=O)CN)C(=O)N[C@@H](Cc2ccc(O)cc2)C(=O)N[C@@H](Cc2ccccc2)C(=O)N[C@@H](CCC(N)=O)C(=O)N[C@@H](CC(N)=O)C(=O)N1)C(=O)NCC(N)=O (H-GGGCYFQNCPKG-NH2; disulfide 4-9),Potency,[1],inactive
CN=C(NC)NCc1ccccc1,Potency,[1],inactive
C=Cc1ccccc1,outcome,[2],inactive
same,Potency,[1],inactive
same,activation,[3],-0.864% and -2.45%
same,activation,[4],-0.47% and -1.21%
same,outcome,[5],inactive
same,outcome,[6],inactive
same,activation,[7],0.041% and 1.82%
same,max response,[8],-2.11% and 2.32%
OCC(O)COc1ccc(Cl)cc1 (centres undefined),Potency,[1],inactive
Nc1c(CC(=O)O)cccc1C(=O)c1ccccc1,Potency,[1],inactive
N[C@@H](C(=O)N[C@H]1C(=O)N2C(C(=O)O)=C(Cl)CC[C@H]12)c1ccccc1,Potency,[1],inactive
CN1CCN(CCCN2c3ccccc3Sc3ccccc32)CC1,Potency,[1],inactive
O=S(O)CNc1ccc(S(=O)(=O)c2ccc(NCS(=O)O)cc2)cc1,Potency,[1],inactive
C[N+](C)(CCCCCC[N+](C)(C)C1c2ccccc2-c2ccccc21)C1c2ccccc2-c2ccccc21,Potency,[1],inactive
c1ccc2c(CCC3CCNCC3)c[nH]c2c1,Potency,[1],inactive
CC[C@H](C)/C=C(C)/C=C/C1=CC2=CC(=O)[C@]3(C)OC(=O)[C@@H](C(C)=O)[C@@H]3C2=CO1,outcome,[9],inactive
COC1C(OC(=O)/C=C/C=C/C=C/C=C/C(=O)O)CCC2(CO2)C1C1(C)OC1CC=C(C)C (centres undefined),Potency,[1],inactive
same,Potency,[10],inactive
O.O=C([O-])CC([S-])C(=O)[O-].[Au+].[Na+].[Na+] (centres undefined),Potency,[1],inactive
CCCCCCCCCCCCCCCCCC(=O)OCCO,Potency,[1],inactive
COc1ccc(CNCC(O)COc2ccc3[nH]c(=O)ccc3c2)cc1OC (centres undefined),Potency,[1],inactive
CCCCCCCC/C=C\CCCCCCCC(=O)OC[C@@H](O)[C@H]1OC[C@H](O)[C@H]1O,Potency,[1],inactive
same,Potency,[11],inactive
same,activation,[3],1.59%
same,activation,[4],0.379%
same,Potency,[8],39.8 µM (active)
Cc1ccc(/C(=C\CN2CCCC2)c2cccc(/C=C/C(=O)O)n2)cc1,Potency,[1],inactive
O=P(O)(O)C(O)(Cc1cnc2ccccn12)P(=O)(O)O,Potency,[1],inactive
CCOC(=O)COc1ccc2c(C)c(CCN(CC)CC)c(=O)oc2c1,Potency,[1],inactive
CN(C(=O)CO)c1c(I)c(C(=O)NCC(O)CO)c(I)c(C(=O)NCC(O)CO)c1I (centres undefined),Potency,[1],inactive
O=S(O)CO,Potency,[1],inactive
CCCC(=O)N1CCCN(c2nc(N)c3cc(OC)c(OC)cc3n2)CC1,Potency,[1],inactive
CCCCCCCCCCCCCCCC(=O)OC/C=C(C)/C=C/C=C(C)/C=C/C1=C(C)CCCC1(C)C,Potency,[1],inactive
C1CNCCN1,Potency,[1],inactive
Cc1ccc(C2(O)CCN(CCCC(=O)c3ccc(F)cc3)CC2)cc1,Potency,[1],inactive
COc1cc2c(c(OC)c1OC)-c1c(cc3c(c1OC)OCO3)C[C@@H](C)[C@](C)(O)C2,Potency,[1],inactive
CN[C@H]1CC[C@@H](c2ccc(Cl)c(Cl)c2)c2ccccc21,Potency,[1],inactive
same,Potency,[10],28.7 µM (active)
same,outcome,[12],inactive
same,outcome,[13],inactive
same,outcome,[14],inactive
same,outcome,[15],inactive
same,outcome,[16],inactive
NC(=O)C[C@@H](N)C(=O)O,Potency,[1],inactive
O=C(O)c1cc2ccccc2c(Cc2c(O)c(C(=O)O)cc3ccccc23)c1O,Potency,[1],14.4 µM (active)
CCOC(=O)[C@H](CCc1ccccc1)N[C@H]1CCCN2CCC[C@@H](C(=O)O)N2C1=O,Potency,[1],inactive
O=S(=O)(c1ccccc1)N(CC(F)(F)F)c1ccc(C(O)(C(F)(F)F)C(F)(F)F)cc1,Potency,[11],27.3 µM (active)
same,activation,[3],23.4%
same,activation,[7],5.58%
same,max response,[8],-0.426%
CC(=O)OC[C@H]1O[C@@H](O[C@H]2[C@H](O)[C@@H](OC(=O)c3ccccc3C(=O)O)[C@H](O)O[C@@H]2COC(C)=O)[C@H](O)[C@@H](OC(=O)c2ccccc2C(=O)O)[C@@H]1O,Potency,[1],inactive
CCC(=O)O,Potency,[1],inactive
C=CCNC1=C2C[C@@H](C)C[C@H](OC)[C@H](O)[C@@H](C)/C=C(\C)[C@H](OC(N)=O)[C@@H](OC)/C=C\C=C(/C)C(=O)NC(=CC1=O)C2=O,Potency,[1],inactive
same,Potency,[10],16.1 µM (active)
same,Potency,[17],0.0721 µM (active)
same,outcome,[12],inactive
CCN(CC)c1ccc(N=Nc2ccc(S(=O)(=O)N(C)C)cc2)c(S(=O)(=O)NCC[n+]2ccccc2)c1,Potency,[1],inactive
NNc1nnc(Cc2ccncc2)c2ccccc12,Potency,[1],5.1 µM (active)
COc1ccc(C2NC(=S)N3C(c4ccc(OC)c(OC)c4)NC(=S)N23)cc1OC (centres undefined),Potency,[1],inactive
CN1CCN(C2=Nc3ccccc3Cc3ccccc32)CC1,Potency,[1],inactive
C[C@H](/C=C/[C@H](C)C(C)(C)O)[C@H]1CC[C@H]2/C(=C/C=C3C[C@@H](O)C[C@H](O)C3)CCC[C@]12C,Potency,[1],inactive
COc1ccc(C(=O)Nc2ccccc2CCC2CCCCN2C)cc1 (centres undefined),Potency,[1],inactive
